In PubChem BioAssay AID1159580 (chemical genetic matrix, 2015):
Screen size: about 5,500 compounds; about 2,000 (36%) were called active. Another 18% or so got no clear call; they are omitted. Cut-off read from the data, not from the text of the source: active = normalized growth mostly below about 0.91 (no sharp cut-off); inconclusive = no clear call, values can overlap the other calls; inactive = mostly above about 0.92. This is one part of the list.

Test: chemical genetic growth profiling, strain panel (AID 1159580);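 note: tested at 20 µM; growth read once vehicle control cultures reached saturation at 30 °C; 1 = growth at the plate median or of vehicle wells; lower values mean less growth of the strain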
Conditions: S. cerevisiae deletion strains, growth OD

Measured: normalized growth

OCC(O)Cc1ccc2c(c1)OCO2 (stereo not drawn)
inactive: locus YAL013W, strain DEP1, hits give low values 1.02 | locus YAL021C, strain ccr4, hits give low values 1.02 | locus YAL026C, strain drs2, hits give low values 0.985 | locus YAL030W, strain snc1, hits give low values 1 | locus YBL061C, strain skt5, hits give low values 0.997 | locus YBR009C, strain hhf1, hits give low values 1.01 | locus YBR021W, strain FUR4, hits give low values 1.02 | locus YBR023C, strain chs3, hits give low values 1.01 | locus YBR171W, strain sec66, hits give low values 1.01 | locus YBR229C, strain ROT2, hits give low values 1.01 | locus YBR231C, strain swc5, hits give low values 0.992 | locus YBR279W, strain paf1, hits give low values 1 | locus YCL011C, strain gbp2, hits give low values 1 | locus YCL016C, strain dcc1, hits give low values 1 | locus YCL029C, strain bik1, hits give low values 0.997 | locus YCL069W, strain vba3, hits give low values 0.981 | locus YCR088W, strain abp1, hits give low values 0.993 | locus YDL005C, strain med2, hits give low values 0.999 | locus YDL035C, strain GPR1, hits give low values 1.02 | locus YDL040C, strain nat1, hits give low values 0.998 | locus YDL074C, strain BRE1, hits give low values 1.05 | locus YDL101C, strain DUN1, hits give low values 1.02 | locus YDL134C, strain PPH21, hits give low values 1.01 | locus YDL185W, strain tfp1, hits give low values 0.999 | locus YDL192W, strain arf1, hits give low values 0.999 | locus YDR001C, strain nth1, hits give low values 0.997 | locus YDR069C, strain doa4, hits give low values 0.979 | locus YDR101C, strain arx1, hits give low values 0.989 | locus YDR137W, strain rgp1, hits give low values 0.993 | locus YDR150W, strain NUM1, hits give low values 1.02 | locus YDR159W, strain sac3, hits give low values 0.971 | locus YDR162C, strain NBP2, hits give low values 1.03 | locus YDR195W, strain ref2 0.966 | locus YDR297W, strain sur2, hits give low values 1.01 | locus YDR318W, strain mcm21, hits give low values 0.991 | locus YDR334W, strain swr1, hits give low values 1 | locus YDR335W, strain msn5, hits give low values 0.996 | locus YDR388W, hits give low values 1 | locus YDR392W, strain spt3, hits give low values 1.02 | locus YDR502C, strain sam2, hits give low values 1 | locus YEL003W, strain gim4, hits give low values 1.01 | locus YEL037C, strain rad23, hits give low values 1.01 | locus YEL061C, strain CIN8 (second series), hits give low values 1 | locus YEL061C, strain CIN8, hits give low values 1.01 | locus YER015W, strain faa2, hits give low values 1 | locus YER016W, strain bim1, hits give low values 1 | locus YER110C, hits give low values 0.996 | locus YER111C, strain swi4, hits give low values 0.997 | locus YER155C, strain BEM2 (second series), hits give low values 0.993 | locus YER155C, strain BEM2, hits give low values 1.01 | locus YER167W, strain BCK2, hits give low values 1.01 | locus YFR010W, strain ubp6, hits give low values 1.01 | locus YGL078C, strain dbp3, hits give low values 1 | locus YGL086W, strain mad1, hits give low values 0.993 | locus YGL167C, strain pmr1, hits give low values 1 | locus YGL173C, strain kem1, hits give low values 0.991 | locus YGL227W, strain vid30, hits give low values 0.985 | locus YGL240W, strain doc1, hits give low values 0.984 | locus YGL248W, strain PDE1, hits give low values 1.01 | locus YGL253W, strain hxk2, hits give low values 1 | locus YGR078C, strain PAC10, hits give low values 1.02 | locus YGR135W, strain pre9, hits give low values 1.01 | locus YGR229C, strain SMI1, hits give low values 1.02 | locus YGR252W, strain gcn5, hits give low values 1 | locus YHR013C, strain ard1, hits give low values 1.01 | locus YHR027C, strain rpn1, hits give low values 1 | locus YHR030C, strain SLT2, hits give low values 1.01 | locus YHR079C, strain IRE1 (second series), hits give low values 0.991 | locus YHR094C, strain hxt1, hits give low values 0.999 | locus YHR129C, strain ARP1, hits give low values 1.01 | locus YHR142W, strain chs7, hits give low values 1.01 | locus YHR200W, strain rpn10, hits give low values 1 | locus YIL066C, strain RNR3, hits give low values 1.02 | locus YIL073C, strain SPO22, hits give low values 1.04 | locus YIL125W, strain kgd1, hits give low values 1.02 | locus YIR030C, strain dcg1, hits give low values 1 | locus YJL092W, strain hpr5, hits give low values 0.998 | locus YJL095W, strain BCK1 (second series), hits give low values 1 | locus YJL095W, strain BCK1, hits give low values 1.04 | locus YJL115W, strain asf1, hits give low values 1 | locus YJL129C, strain trk1, hits give low values 0.989 | locus YJL134W, strain LCB3, hits give low values 1.01 | locus YJL154C, strain vps35, hits give low values 1 | locus YJL164C, strain tpk1, hits give low values 1.01 | locus YJL166W, strain qcr8, hits give low values 1.02 | locus YJL168C, strain set2, hits give low values 0.994 | locus YJL187C, strain SWE1 (second series), hits give low values 1.03 | locus YJL187C, strain SWE1, hits give low values 0.982
